Compound activity: PubChem BioAssay, National Center for Advancing Translational Sciences (NCATS)
Most compounds without a hit are left out; they make up all but 8.7% or so of the library.
Pf growth 48h: Primary qHTS for delayed death inhibitors of the malarial parasite plastid, 48 hour incubation; P. falciparum luciferase growth in erythrocytes, 48 h; Potency, µM (highest dose often 28.7 µM), for inactives: top-dose activity change, negative = inhibition, most hits filed as inhibitors; 310,000 tested, 5.9% active; AID 504832, 2011
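Cell-based growth assay: transgenic P. falciparum expressing firefly luciferase, cultured in red cells within RPMI 1640 containing 0.5% w/v Albumax, 24 mM bicarbonate and gentamycin. A drop in luciferase activity indicates inhibition.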
VACV mCherry inh: qHTS for Stage-Specific Inhibitors of Vaccinia Orthopoxvirus: mCherry Reporter Primary qHTS | 310,000 tested, 0.63% active | Vaccinia virus mCherry reporter infection, fluorescence | Potency, µM (series often up to 36.5 µM), for inactives: at the highest dose activity change, negative = inhibition, hits mostly inhibitors; calls by dose curve; tested in A549 cells; note: nearly all actives have a fitted effect of over 35% in size
VACV Venus inh: qHTS for Stage-Specific Inhibitors of Vaccinia Orthopoxvirus: Venus Reporter Primary qHTS; Potency, µM (series often up to 36.5 µM), inactives show at the highest dose activity change, negative = inhibition, most hits filed as inhibitors; 330,000 tested, 0.46% active; Vaccinia virus Venus reporter expression, fluorescence; calls by dose curve; tested in A549 cells; note: nearly all actives have a fitted effect of over 30% in size
Pf growth 96h: Primary qHTS for delayed death inhibitors of the malarial parasite plastid, 96 hour incubation | AID 504834, 2011 | Potency, µM (top dose mostly 28.7 µM), for inactives: top-dose activity change, negative = inhibition, usual class: inhibitors | 320,000 tested, 6.9% active | P. falciparum luciferase reporter growth, 96 h
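Delayed-death screen, second-generation endpoint: infected erythrocytes, 2% hematocrit, 0.05% parasitemia final; 96 hours at 37 C, 5% CO2; luciferase detection reagent; luminescence decrease equals reduced growth.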
AMA1 RON2 block: qHTS for Inhibitors of AMA1-RON; Towards Development of Antimalarial Drug Lead: Primary Screen | Plasmodium falciparum AMA1 (3D7) - RON2 peptide interaction | AlphaScreen AMA1-biotinylated RON2 peptide binding | Potency, µM (titrated, usually from 58.2 µM), inactives show at the highest dose activity change, negative = inhibition, actives largely listed as inhibitors | 360,000 tested, 0.2% active | AID 720542, 2013;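 note: 0% = vehicle wells and -100% = peptide control; nearly all actives have a fitted effect of over 45% in size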
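AMA1 (3D7) with his tag at 25 nM final met compounds first, then biotinylated RON2 peptide at 25 nM; detection used donor plus acceptor beads, 10 µg/mL apiece, read by AlphaScreen after 30 min at room temperature.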
Numbers without * were called inactive; [ ] = dose if it differs, or a comment. Unless noted, calls come from the whole dose curve; as a rule, active = well fitted curve in the direction sought with a large enough effect; inconclusive = small, poorly fitted or top-dose-only effect, or another doubt; inactive = no such curve, though single readings can be large; an effect the other way counts as inactive or inconclusive. Unless noted, % is set by controls: 0 for no effect and ±100 for the full control effect; potency is the fitted concentration of half-maximal effect.

What do the screens show for `CC(NC(=O)c1c2c(nc3ccccc13)C(=O)N(C1CCCCC1)C2)c1ccccc1` (stereo not given)?
VACV mCherry inh: -9.0%; VACV Venus inh: -7.1%

What do the screens show for `CN(c1ccccc1)c1ncccn1`?
AMA1 RON2 block: -8.9%

What do the screens show for `COC(=O)C1=CN(C2CC2)C=C(C(=O)OC)C1c1ccccc1OC`?
Pf growth 48h: 11.7µM*; VACV mCherry inh: -3.2%; VACV Venus inh: -5.6%; Pf growth 96h: -11.8%; AMA1 RON2 block: 7.4%

Results for CCCCCCSc1ccc(-c2nc3ccc(Cl)cn3c2NCCCC)cc1OC ?
VACV mCherry inh: -9.7%; VACV Venus inh: -7.0%; AMA1 RON2 block: -0.1%

Results for Cc1csc(-c2cnn(-c3ccccc3)c2NC(=O)c2cccc(C(F)(F)F)c2)n1 ?
VACV mCherry inh: -12.2%; VACV Venus inh: -4.6%; Pf growth 96h: 10.4µM*; AMA1 RON2 block: 8.7%

How did O=C(NCc1ccccc1)C(=O)Nc1nc(C23CC4CC(CC(C4)C2)C3)cs1 do in these assays?
Pf growth 48h: inconclusive; VACV mCherry inh: inactive; VACV Venus inh: -19.6%; Pf growth 96h: -29.0%; AMA1 RON2 block: 7.6%

Results for CC(=O)c1cccc(NC(=O)c2cc(C)nc3c2c(C)nn3-c2cccc(Cl)c2C)c1 ?
VACV mCherry inh: -16.5%; VACV Venus inh: -18.6%

Results for CN(C)c1ccc(C(CN)c2c[nH]c3ccccc23)cc1 (stereo not given) ?
Pf growth 48h: 9.28µM*; Pf growth 96h: inconclusive; AMA1 RON2 block: inconclusive

How did COc1cnc(-c2ccccn2)nc1Oc1ccccc1 do in these assays?
Pf growth 48h: 11.7µM*; VACV mCherry inh: -11.8%; VACV Venus inh: 0.7%; Pf growth 96h: inconclusive; AMA1 RON2 block: 58.7%

What do the screens show for `COc1cccc(-c2nn(-c3ccccc3)cc2CNC(C)Cn2cncn2)c1` (stereo not given)?
Pf growth 48h: 36.3%; VACV mCherry inh: -6.7%; VACV Venus inh: 1.1%; Pf growth 96h: 10.4µM*; AMA1 RON2 block: -9.0%

What do the screens show for `C=C(C(=O)c1ccccc1)C(NC(C)(C)C)c1ccccc1` (stereo not given)?
VACV mCherry inh: 17.8µM*; VACV Venus inh: inconclusive; AMA1 RON2 block: -0.7%

How did Cc1ccc(Cn2cc(CCC(=O)NC3CCC(C)CC3)c3ccccc32)cc1 (stereo not given) do in these assays?
VACV mCherry inh: -13.8%; VACV Venus inh: -10.7%

Results for N=c1c2c(n(Cc3ccc(F)cc3)c3c1CCC3)CCCC2 ?
Pf growth 48h: inconclusive; VACV mCherry inh: -11.3%; VACV Venus inh: -22.5%; Pf growth 96h: 14.9%; AMA1 RON2 block: -0.4%

What do the screens show for `COc1ccccc1C(=O)NC(=O)COC(=O)c1ccc(NC(=O)CC#N)cc1`?
Pf growth 48h: 2.5%; VACV mCherry inh: -3.4%; VACV Venus inh: -6.0%; Pf growth 96h: -7.6%; AMA1 RON2 block: 28.5%

What do the screens show for `COc1ccccc1N1CCN(Cc2cccc(OC)c2O)CC1`?
Pf growth 48h: 7.38µM*; Pf growth 96h: inconclusive; AMA1 RON2 block: -3.2%

What do the screens show for `COc1cc(Cl)c(C)cc1NC(=O)C1CCN(c2nc3ccccc3n3cccc23)CC1`?
VACV mCherry inh: -19.6%; VACV Venus inh: -20.6%

Results for CCOc1ccc(CCNC(=O)c2nc(-c3cccc(F)c3)n3c2CCCCC3)cc1OCC ?
VACV mCherry inh: inactive; VACV Venus inh: inconclusive

Results for COC(=O)C1=C(c2ccccc2)C[C@@H]2CC[C@H]1N2C(=O)NCc1ccc(C(F)(F)F)cc1 ?
VACV mCherry inh: -4.8%; VACV Venus inh: -26.4%; AMA1 RON2 block: -3.9%

How did O=C(Nn1cnnc1)c1cc(-c2cccc(Br)c2)nc2ccccc12 do in these assays?
Pf growth 48h: 86.7%; VACV mCherry inh: inconclusive; VACV Venus inh: -8.8%; Pf growth 96h: 101.4%; AMA1 RON2 block: 98.3%

How did CCOC(=O)C1CCCN(Cc2ccc(O)c(OC)c2)C1 (stereo not given) do in these assays?
Pf growth 48h: 9.2%; Pf growth 96h: -2.8%; AMA1 RON2 block: -18.7%

Results for COc1ccccc1NC(=O)CSC1=Nc2ccccc2C2=NC(CC(=O)NCc3ccco3)C(=O)N12 (stereo not given) ?
VACV mCherry inh: -14.9%; VACV Venus inh: -3.3%

Results for COc1ccc(NC(=O)c2cc(-c3ccncc3)nc3ccc(Br)cc23)cc1OC ?
Pf growth 48h: 13.1µM*; VACV mCherry inh: -1.2%; VACV Venus inh: 5.9%; Pf growth 96h: 31.3%; AMA1 RON2 block: -9.0%

How did COc1cccc(C(=O)OCCN(C)C(C)(C)C)c1 do in these assays?
Pf growth 96h: 8.28µM*

What do the screens show for `CCOC(=O)c1sc(NC(=O)C(OC(C)=O)c2ccccc2)nc1C` (stereo not given)?
Pf growth 48h: -24.0%; VACV mCherry inh: -5.5%; VACV Venus inh: -10.0%; Pf growth 96h: 10.4µM*; AMA1 RON2 block: 12.6%

How did CNCCNC[C@H](Cc1cccc2ccccc12)NCCc1ccccc1 do in these assays?
VACV mCherry inh: inconclusive; VACV Venus inh: -12.5%; AMA1 RON2 block: 68.7%

What do the screens show for `COc1ccc(N2CCN(c3nc4c(c(=O)[nH]c(=O)n4C)n3Cc3cccc(C)c3)CC2)cc1`?
Pf growth 48h: 10.4µM*; VACV mCherry inh: -0.9%; VACV Venus inh: -8.6%; Pf growth 96h: 48.0%; AMA1 RON2 block: 0.4%

Results for COc1ccc(N2CCN(C(=S)Nc3cc(C)cc(C)c3)CC2)cc1 ?
Pf growth 48h: 4.7%; VACV mCherry inh: -13.5%; VACV Venus inh: -0.3%; Pf growth 96h: 41.3%; AMA1 RON2 block: -4.8%

What do the screens show for `COc1cccc(N2C(=O)C(O)=C(C(C)=O)C2c2ccc(OC)c(OC)c2)c1` (stereo not given)?
Pf growth 48h: 13.1µM*; Pf growth 96h: inconclusive; AMA1 RON2 block: -8.3%

Results for CCOC(=O)c1ccc(S(=O)(=O)N2CCN(c3nc(-c4cccs4)nc4ccccc34)CC2)cc1 ?
VACV mCherry inh: -9.6%; VACV Venus inh: -11.1%

How did COc1ccc(C(=O)Nc2ccc(Cl)cc2F)cc1S(=O)(=O)N1CCCC1 do in these assays?
Pf growth 48h: 11.7µM*; Pf growth 96h: 9.28µM*; AMA1 RON2 block: -6.4%

How did Cc1noc(C)c1C(=O)Nc1nc(C23CC4CC(CC(C4)C2)C3)cs1 do in these assays?
Pf growth 48h: 11.7µM*; Pf growth 96h: 0.8%; AMA1 RON2 block: -10.6%
